High-throughput results (PubChem)
D1 potentiator: potentiators of human D1 dopamine receptor. AID 504651. 360,000 compounds, 0.036% hits. HEK293 TREx D1 cells, calcium flux, dopamine EC20 potentiation. potentiation, % at 10 µM. P21728; in the data active means potentiation above about 30%; further: 0% is about no effect
TRHR enhancer: allosterically enhances the human TRH receptor. P34981. 360,000 compounds, 0.66% hits. enhancement, % at 2 µM. AID 493056. TRHR cells, fluo-8 calcium fluorescence, EC20 TRH enhancement; in the data active means enhancement above about 30%; further: 0% is about no effect
Target sequence (P34981 whole entry, looked up): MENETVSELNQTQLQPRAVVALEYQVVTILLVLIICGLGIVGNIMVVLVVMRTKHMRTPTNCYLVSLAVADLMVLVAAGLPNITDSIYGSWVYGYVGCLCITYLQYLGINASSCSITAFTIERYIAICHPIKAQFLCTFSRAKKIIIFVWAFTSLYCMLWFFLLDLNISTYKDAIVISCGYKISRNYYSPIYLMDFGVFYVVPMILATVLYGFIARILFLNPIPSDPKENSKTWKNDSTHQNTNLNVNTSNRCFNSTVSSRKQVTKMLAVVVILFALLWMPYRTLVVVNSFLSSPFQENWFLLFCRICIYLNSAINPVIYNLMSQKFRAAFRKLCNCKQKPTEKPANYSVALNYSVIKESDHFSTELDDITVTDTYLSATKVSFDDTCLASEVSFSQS
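Enhancer read-out: after compound pinning and an initial kinetic agonist-mode read, an EC20 of TRH (10 nM final) was injected and fluo-8 calcium signal (Ex 480/Em 530) followed at 1 s/cycle for 100 cycles in TRHR-expressing cells.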
D1 ag: agonists of human D1 dopamine receptor | P21728 | activation, % at 2 µM | 360,000 compounds, 1% hits | HEK293 T-REx D1 cells, calcium flux, agonist mode; further: 0% is about no effect
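Tetracycline-induced HEK293 TREx D1 cells, force-coupled to calcium signalling, were dye-loaded with a no-wash calcium kit. Compound was pin-added after a 10 s baseline. Fluorescence was read kinetically at 1 cycle/s for 180 s, with calcium rises flagged as agonism.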
Epigenetic reg: derepresses silenced GFP reporter in murine cells. murine LDR cells, GFP reporter derepression, 30 h. Potency, µM (top dose mostly 53.9 µM), without a hit: at the top dose GFP activation, actives largely listed as activators. 280,000 compounds, 0.2% hits. AID 1865; active means well fitted activation curve with a large enough effect; inconclusive means small, poorly fitted or top-dose-only effect; further: potency means the concentration at half of the fitted maximal effect; % of control where 0% means no effect; nearly all actives have a fitted effect of over 60% in size
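GFP-positive cell count by laser-scanning cytometry (objects 20–120 um) after 30 h, 37 C compound exposure of murine LDR cells; reporter is CMV-GFP integrated at a silenced locus, inducible by HDAC or DNMT inhibitors.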
TRHR ag: activates the human TRH receptor; P34981; TRHR cells, calcium flux fluo-8, FDSS agonist mode; activation, % at 2 µM; 360,000 compounds, 0.18% hits; further: 0% is about no effect
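TRHR-expressing cells, plated overnight in medium with 10% serum, were loaded with fluo-8 calcium dye at room temperature. After a 10 s baseline, library compound was pin-added and calcium release was recorded kinetically (ex 480/em 530) as agonist response.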
D1 antag: antagonists of human D1 dopamine receptor | activity change, negative = inhibition, % at 10 µM | AID 504652 | HEK293 TREx D1 cells, calcium flux, dopamine EC80; active compounds read low | 360,000 compounds, 3.2% hits | P21728; in the data active means activity change below about -30%; further: on the % scale 0 is the no-effect control and ±100 the full control effect
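After overnight tetracycline induction at 30 C, force-coupled D1 HEK293 cells took up a no-wash calcium dye at room temperature. Compounds were added and monitored 180 s, and the response to EC80 dopamine was then recorded.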
* hit, by the source's call; ? = inconclusive; . = not tested or not shown; ! = a repeat was not active; [ ] = another dose, or the depositor's remark. Hits are enriched below; roughly 4.6% of the tested compounds scored in any of these assays. Unless noted, no stated cut-off is given here; in the data, active means activation above about 30%; inactive means the rest.

SMILES	D1 potentiator	TRHR enhancer	D1 ag	Epigenetic reg	TRHR ag	D1 antag
CCOC(=O)Cn1c(=O)n(CC2CCCO2)c2nc(-c3cc(OC)ccc3OC)nc(C(N)=O)c21 (centres undefined)	0	3	1	0%	-1	16
O=C(O)/C=C/C(=O)NNC(=O)c1ccccc1Br	-9	-3	-1	-3%	0	-41*
Cc1ccc(Nc2nc3ccccc3c3nnc(C)n23)c(C)c1	5	0	5	1%	0	13
O=C(N/N=C/c1c[nH]c2ccccc12)c1ccc([N+](=O)[O-])cc1Cl	-13	-12	6	.	3	-48*
COc1cc(Cl)c(C)cc1NC(=O)c1cc2c(Cl)nc3ccc(C)cc3c2s1	-1	6	1	-3%	1	-6
CCOC(=O)c1ccc(NC(=O)CCc2nc(-c3ccc(Cl)cc3)no2)cc1	-4	11	20	-1%	0	-19
O=C(NCCN1CCCCC1)Nc1ccc(Br)cc1	-1	4	7	.	1	-60*
Cc1ccc2onc(CC(=O)Nc3ccc(C(C)C)cc3)c2c1	-4	-6	0	0%	0	-74*
Cc1ccc(C)c(NC(=O)c2cc(S(=O)(=O)N3CCCCCC3)ccc2F)c1	0	8	-3	8%	0	-2
CCOC(=O)CCN1C(=O)[C@H]2[C@H]3[C@H](O)[C@H](O)C/C(=N/OCC(C)C)[C@@H]3CC[C@@H]2C1=O	.	.	.	0%[10.1 µM]	.	.
CCN(CC(=O)Nc1ccc(C(=O)Nc2ccc(OC)cc2)cc1)Cc1nc2ccccc2c(=O)[nH]1	6	1	4	0%	-2	-44*
CC(O)c1cccc(NC(=O)CCCc2ccccc2)c1 (centres undefined)	1	-3	1	0%	3	3
Cc1c(Cl)cccc1NC(=O)CC(c1cccs1)N1Cc2ccccc2C1=O (centres undefined)	-1	-7	9	1%	-1	8
CCCS(=O)(=O)N1CCCC(C(=O)NCCCN2CCN(c3ccccc3F)CC2)C1 (centres undefined)	-6	9	2	-1%	0	-38*
COc1ccc(C(=O)O)cc1NC(=S)NC(=O)CSc1ccc(Cl)cc1	-3	-3	3	.	0	-74*
CCc1ccccc1NC(=O)C1CCCN(c2nnc(-n3c(C)ccc3C)s2)C1 (centres undefined)	-1	-5	0	6%	-2	5
CN(C)c1ccc(CNC(=O)c2ccc(Cn3c(=O)c4cccn4c4cccnc43)cc2)cc1	2	-1	3	?	0	8
Cc1ccc([C@H]2Nc3ccc(S(=O)(=O)Nc4cccc(Cl)c4C)cc3[C@H]3C=CC[C@H]32)cc1	0	2	4	-1%	0	5
Cc1cn(CC2COC(C)(C)O2)c(=O)[nH]c1=O (centres undefined)	-3	9	3	-1%	1	-30*
CN(C)CCCNS(=O)(=O)c1ccc(N2CCC(c3ccc(Cl)cc3)=N2)cc1	-6	4	42*	-1%	0	-19
COC(=O)[C@@H]1C[C@H]1[C@@H](N)c1ccccc1	.	.	.	3%	.	.
CCCNC(=S)Nc1ccc(Oc2ccccc2)cc1	-3	-2	5	2%	0	-30
CCN1CCCC1CNC(=O)Cn1nc(C)n2c(cc3cc(F)ccc32)c1=O (centres undefined)	3	35*	3	.	1	10
CCCNC(=O)c1nc(C)n(-c2cc(Cl)cc(Cl)c2)n1	5	0	1	-1%	-1	7
O=S1(=O)c2ccccc2N(Cc2ccccc2F)c2ccccc21	-4	-3	13	1%	0	3
SMILES	D1 potentiator	TRHR enhancer	D1 ag	Epigenetic reg	TRHR ag	D1 antag
Cc1ccc(N(C)C(CNS(=O)(=O)c2ccccc2)c2ccccc2)cc1 (centres undefined)	-1	2	3	-1%	0	-48*
CCCCC/C=C\C/C=C\C/C=C\C=C\C(O)CCCC(=O)O (centres undefined)	.	.	.	2%	.	.
CCCC[C@]12Cc3cc(OC)c(OC)cc3C(O1)C1=C(O2)C(=O)c2ccccc2C1=O	2	-4	0	.	0	5
O=C(Nc1ccc(SC(F)F)cc1)c1cccc2nc3ccccc3nc12	2	-1	6	7.1µM*	-1	-20
CC(NC(=O)Nc1nnc(C(F)(F)F)s1)(C(F)(F)F)C(F)(F)F	-8	3	41*	0%	12	-29
C=C1C(c2ccc(C)cc2)=CCc2cc(C)cc(C)c21	.	.	.	2%	.	.
Cc1ccc(C(=O)Nc2ccc(SC(F)F)cc2)s1	-5	-3	9	1%	1	-34*
CCN(C(=O)c1sc2nc3n(c(=O)c2c1C)CCCC3)c1ccccc1F	3	2	35*	4%	2	-37*
CC(C)c1ccc(OCc2ccc(C(=O)O)o2)cc1	-6	-2	5	-5%	0	4
Cc1cc2c(cc1Cl)C(c1ccccc1C)CC(=O)O2 (centres undefined)	.	.	.	2%	.	.
CCOc1ccc(-c2cc(NC(=O)c3c(F)cccc3F)c(C(=O)O)s2)cc1	-8	-1	0	.	0	-49*
Cc1ccc(C(=O)NNC(=S)Nc2cccc3ccccc23)s1	-18	-2	3	1%	0	-37*
CC(=O)c1c(C)nc2ccc(Br)cc2c1-c1ccccc1	1	-9	1	-3%	-2	-4
COc1ccc(C(=O)C2CCN(CC(=O)Nc3ccc(OC)cc3OC)CC2)cc1	-2	1	0	.	0	-17
O=C(CNC(=O)Cn1ccc2ccccc2c1=O)NCCCN1CCN(c2cccc(Cl)c2)CC1	-11	7	-1	-1%	0	-37*
Cc1ccc2occ(/C=N/NC(=O)c3ccncc3)c(=O)c2c1	-2	-1	1	.	0	-34*
O=C1CC(Cc2ccccc2)C(=O)N1CCc1ccc2c(c1)OCO2 (centres undefined)	3	12	2	2%	0	-8
Cc1ccc(CNC(=O)c2ccc(Cn3c(=O)c4ccccc4n(CC(=O)Nc4ccc(C)cc4C)c3=O)cc2)cc1	-3	-1	3	4%	1	-7
O=C(Cc1cc(=O)[nH][nH]1)N/N=C/c1ccccc1Cl	-4	-4	3	1%	1	13
